Data as given in PubChem BioAssay AID1159580 (chemical genetic matrix, 2015).
Screen size: about 5,500 compounds; about 2,000 (36%) were called active. Roughly 18% stayed inconclusive and do not appear here. No stated cut-off is given here; in the data, active means normalized growth mostly below about 0.91 (no sharp cut-off); inconclusive means no clear call, values can overlap the other calls; inactive means mostly above about 0.92. The list shows a part of the results.

Experiment: chemical genetic growth profiling, strain panel (AID 1159580);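 further: tested at 20 µM; growth read once vehicle control cultures reached saturation at 30 °C; 1 = growth at the plate median or of vehicle wells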
Settings: growth OD
[1] = S. cerevisiae deletion strains, locus YAL013W, strain DEP1, stronger effect = lower value
[2] = S. cerevisiae deletion strains, locus YBR229C, strain ROT2, stronger effect = lower value
[3] = S. cerevisiae deletion strains, locus YDL101C, strain DUN1, stronger effect = lower value
[4] = S. cerevisiae deletion strains, locus YDL134C, strain PPH21, stronger effect = lower value
[5] = S. cerevisiae deletion strains, locus YDR150W, strain NUM1, stronger effect = lower value
[6] = S. cerevisiae deletion strains, locus YEL061C, strain CIN8, stronger effect = lower value
[7] = S. cerevisiae deletion strains, locus YGR078C, strain PAC10, stronger effect = lower value
[8] = S. cerevisiae deletion strains, locus YGR229C, strain SMI1, stronger effect = lower value
[9] = S. cerevisiae deletion strains, locus YHR030C, strain SLT2, stronger effect = lower value
[10] = S. cerevisiae deletion strains, locus YHR087W, strain rtc3, stronger effect = lower value
[11] = S. cerevisiae deletion strains, locus YJL187C, strain SWE1, stronger effect = lower value
[12] = S. cerevisiae deletion strains, locus YJR043C, strain POL32, stronger effect = lower value
[13] = S. cerevisiae deletion strains, locus YJR075W, strain HOC1, stronger effect = lower value
[14] = S. cerevisiae deletion strains, locus YLR039C, strain RIC1, stronger effect = lower value
[15] = S. cerevisiae deletion strains, locus YLR058C, strain SHM2 (second series), stronger effect = lower value
[16] = S. cerevisiae deletion strains, locus YLR085C, strain ARP6, stronger effect = lower value
[17] = S. cerevisiae deletion strains, locus YLR262C, strain YPT6, stronger effect = lower value
[18] = S. cerevisiae deletion strains, locus YML094W, strain GIM5, stronger effect = lower value
[19] = S. cerevisiae deletion strains, locus YMR219W, strain ESC1, stronger effect = lower value
[20] = S. cerevisiae deletion strains, locus YMR263W, strain SAP30, stronger effect = lower value
[21] = S. cerevisiae deletion strains, locus YNL153C, strain GIM3, stronger effect = lower value
[22] = S. cerevisiae deletion strains, locus YNL298W, strain CLA4 (second series), stronger effect = lower value
[23] = S. cerevisiae deletion strains, locus YNL322C, strain KRE1, stronger effect = lower value
[24] = S. cerevisiae deletion strains, locus YNR030W, strain Alg12, stronger effect = lower value
[25] = S. cerevisiae deletion strains, locus YOL006C, strain TOP1, stronger effect = lower value
[26] = S. cerevisiae deletion strains, locus YPL055C, strain LGE1, stronger effect = lower value
[27] = S. cerevisiae deletion strains, locus YPL241C, strain CIN2, stronger effect = lower value
[28] = S. cerevisiae deletion strains, locus YPR135W, strain CTF4, stronger effect = lower value
[29] = S. cerevisiae deletion strains, locus YKL190W, strain CNB1, stronger effect = lower value

Measured: normalized growth

COc1ccccc1NC(=O)NCCSCc1ccccc1Cl
inactive: [1] 0.979 | [2] 0.981 | [3] 1.03 | [4] 0.978 | [5] 0.968 | [6] 0.983 | [7] 0.993 | [8] 0.984 | [9] 0.877 | [10] 0.976 | [11] 1.01 | [12] 1.01 | [13] 1.01 | [14] 0.887 | [15] 1 | [16] 1.07 | [17] 0.931 | [18] 0.963 | [19] 0.988 | [20] 1.01 | [21] 1.01 | [22] 0.974 | [23] 0.985 | [24] 0.971 | [25] 0.954 | [26] 0.927 | [27] 1.04 | [28] 0.88 | S. cerevisiae strains, strain wild type, stronger effect = lower value 0.978

CSc1nsc(SC)c1C(=O)NC(=O)Nc1ccc(F)cc1F
inactive: [1] 1.01 | [2] 1.01 | [3] 1.04 | [5] 1.04 | [6] 1.01 | [7] 1.01 | [8] 1.02 | [9] 1.1 | [10] 1.02 | [12] 1.01 | [13] 1.01 | [29] 1.02 | [14] 1.03 | [15] 1 | [16] 1.02 | [17] 1 | [18] 1.08 | [19] 1 | [20] 0.993 | [21] 1.01 | [22] 1.04 | [23] 1.02 | [24] 1.03 | [26] 1.08 | [27] 1.07 | [28] 1.07

Cc1cc(C)c(CSCCNC(=O)Nc2ccc(F)cc2F)c(C)c1
active: [16] 1.28 [resistant]
inactive: [1] 1.02 | [2] 1.01 | S. cerevisiae deletion strains, locus YCL061C, strain MRC1, stronger effect = lower value 1.03 | [3] 1.03 | [4] 1.01 | [5] 0.942 | [6] 1.01 | [7] 1.03 | [8] 1.02 | [9] 1.08 | [10] 1.02 | [11] 1.03 | [12] 1.02 | [13] 1.03 | [29] 1.02 | [14] 1.05 | [15] 1.02 | [17] 1.03 | [18] 1.04 | [19] 1.01 | [20] 0.937 | S. cerevisiae deletion strains, locus YMR307W, strain GAS1, stronger effect = lower value 1.29 | [21] 1.01 | [22] 1.03 | [23] 1.02 | [24] 1.04 | [25] 1.18 | [26] 0.908 | [27] 1.13 | [28] 1.11
